This is part of a sample that, as a whole, favours compounds with a hit. Of some 83,000 tested, about 20% had one in any assay.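 Treatment: one concentration, 48 hours, 96-well format. Scoring: percent growth, with anything below 10 considered active.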 Values without a mark were called inactive. Active and inactive are the calls of the source.
Each compound was assayed on HL-60(TB) leukemia (assay: NCI-60 one-dose screen, 48 h (100 = growth as untreated, 0 = no growth, -100 = all killed)). Settings: 10 µM unless noted.

| SMILES | growth |
| --- | --- |
| Cc1cnc(Nc2ccc(N3CCN(C)CC3)cc2)nc1Nc1ccc(Cl)c(NS(=O)(=O)C(C)(C)C)c1 | -13.4% (active) |
| O=C1OC(N(Cc2ccc(Cl)cc2)c2ccccc2)c2ccccc21 (stereo not given) | 93.8% |
| CC(C)c1ccc(-n2c(=S)[nH]c3sc4c(c3c2=O)CCC(=O)C4)cc1 | 75.4% |
| O=C(Nc1ccc(OS(=O)(=O)c2ccccc2)cc1)C1CCCCC1 | 94% |
| Cn1ccnc1C(=O)/C=C/c1ccc(CC(=O)NC2CCCCC2)cc1 | 68.1% |
| CC(=O)/C(Br)=C/c1ccc(Br)o1 | -18.8% (active) |
| CNc1nc(NC2CCCC2)nc(Sc2ccc(OC)cc2)n1 | 2% [100 µM] (active) |
| Nc1nc(-c2ccccc2Br)nn1-c1nc2ccccc2s1 | 99.3% |
| CSc1nc(C)c(C(=O)CCN2CCN(c3ccccn3)CC2)s1 | 102% |
| COc1cc(N)c2ncccc2c1SC | 107% |
| CCC12OC(COc3ccccc3)CN1CCN2c1ccccc1 (stereo not given) | 94.7% [100 µM] |
| CN(C)c1ccc(N)c2ccccc12 | 43.5% |
| COC1=CC(=O)C(OC)=C(OC)C1=O | 61.4% |
| O=c1oc2ccc(I)cc2c(=O)n1-c1ccc(Br)cc1F | -27.8% (active) |
| C#C[C@@]1(O)[C@@H](CO)O[C@@H](n2cnc3c(-c4ccccc4)ncnc32)[C@@H]1O | 102% |
| c1ccc2c(N=NSc3ncnc4nc[nH]c34)c3ccccc3nc2c1 | -5.76% (active) |
| COc1ccc(-c2cc(=O)[nH]c3c(OC)c4ccccc4c(OC)c23)cc1 | -19.8% (active) |
| O=C(NCCCNS(=O)(=O)c1ccc(Cl)cc1)Nc1ccc(-n2cc(-c3ccncc3)c(-c3ccc(Cl)c(O)c3)n2)cc1 | 16.3% |
| COc1ccc2sc3c(NCCO)nc4ccccc4c3c(=O)c2c1 | 104% |
| CCCCNC1(C#N)CCN(Cc2ccccc2)CC1 | 153% |

| SMILES | growth |
| --- | --- |
| CC(CCc1ccccc1)NC(=O)c1n[nH]c(=O)c2ccccc12 (stereo not given) | 88.3% |
| C=C(C)C1CCC2(C(=O)O)CCC3(C)C(CCC4C5(C)CCC(OC(=O)NCc6ccccc6)C(C)(C)C5CCC43C)C12 (stereo not given) | 23% |
| O=C(Nc1ccc(F)cc1F)c1cc(I)ccc1O | -34.5% (active) |
| C[C@H]1[C@H]2C3=CC[C@@H]4[C@@]5(C)C/C(=C/c6ccncc6)C(=O)C(C)(C)[C@@H]5CC[C@@]4(C)[C@]3(C)CC[C@@]2(C(=O)N2CCN(C)CC2)CC[C@@H]1C | 57.3% |
| CC[C@@](C)(NC(=O)[C@H](C)NC(=O)CCNC(=O)C(C)(C)NC(=O)[C@H](C)NC(=O)[C@@H]1CCCN1C(=O)[C@@](C)(CC)NC(=O)[C@H](Cc1ccccc1)NC(=O)C1CCCN1C(=O)C(C)(C)NC(=O)C1CCCN1C(=O)C(C)(C)NC(C)=O)C(=O)NCCC(=O)N[C@@H](CC(C)C)C(=O)NC(C)(C)C(=O)NCCC(=O)N[C@@H](CC(C)C)C(=O)NC(C)(C)C(=O)NC(C)(C)C(=O)N[C@@H](CC(C)C)C(=O)NCCC(=O)NCO (stereo not given in full) | -62.3% (active) |
| Cc1sc2nc(NCc3ccccc3)[nH]c(=O)c2c1C | 22.4% |
| O=C(/C=C/c1ccccc1)c1ccc(O)c(CN2CCN(c3cc4c(cc3F)c(=O)c(C(=O)O)cn4C3CC3)CC2)c1 | -6% (active) |
| Cc1oc(-c2ccccc2Cl)cc1C(=O)Nc1ccc(S(N)(=O)=O)cc1 | 102% |
| CCSc1ccc(C2C(Br)C(=O)N2c2cc(OC)c(OC)c(OC)c2)cc1 (stereo not given) | -9.14% (active) |
| C=CC(=O)N1CCC(Oc2cc3c(Nc4ccc(Cl)c(Cl)c4F)ncnc3cc2OC)CC1 | 24.7% |
| NC(=N\N=C/c1ccc(Cl)cc1Cl)/C(N)=N\N=C/c1ccc(Cl)cc1Cl | 79.7% |
| Cc1cccc(C)c1NCc1nc(-c2ccccc2)n[nH]1 | 90.7% |
| COc1ccc(-c2nc(/C=C3\SC(=NCc4ccccc4)NC3=O)c3ccccn23)cc1 | -7.59% (active) |
| N#Cc1c2ncccc2c2nnc3cc(Cl)c(Cl)cc3n12 | 80.4% |
| C=C(C)[C@@H]1CC[C@]2(COCCC#N)CC[C@]3(C)[C@H](CC[C@@H]4[C@@](C)(CCCNCCC#N)[C@H](C(=C)C)CC[C@]43C)[C@@H]12 | -16.2% [100 µM] (active) |
| COc1ccc(-c2nnc3n(C)c(=O)c4ccccc4n23)cc1O | -22% (active) |
| CN1CCN(Cc2ccc(NC(=O)c3cncc(C#Cc4c(N)ncc5c(F)cccc45)c3)cc2C(F)(F)F)CC1 | -60.4% (active) |
| C=C(C)[C@@H]1CCC[C@]2(C(=O)O)CC[C@]3(C)[C@@H](CC[C@@H]4[C@@]5(C)C/C(=C/c6ccncc6)C(=O)C(C)(C)[C@@H]5CC[C@]43C)[C@@H]12 | -5.12% (active) |
| COc1ccc2c(c1)CCCN2c1c2ccccc2nc2ccccc12 | 5.6% (active) |
| C=CCNc1ccc2c3c(cccc13)C(=O)N(N1C(=O)c3cccc4cccc(c34)C1=O)C2=O | 102% |

Source: PubChem BioAssay (NCI)
